The nature of test [1]: small molecules captured by biotinylated probe aFSTL3 – biochemical, small-molecule microarray, fluorescence 635/667, stem cell growth factor project, primary screen (AID 1064).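 Further: measures binding of the biotinylated anti-FSTL3 antibody to printed compounds.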 As to conditions: higher = more signal.
The nature of test [2]: binders from COS7 lysate, DM2A8 probe, primary screen, torsin A project, cell lysate, small-molecule microarray, fluorescence 635/667 (AID 1065). As to conditions: higher = more signal, COS7 lysate expressing mutant human TOR1A.
A short description of test [3]: small molecules captured by biotinylated probe aFGF2 – biochemical, small-molecule microarray, fluorescence 635/667, stem cell growth factor project, primary screen (AID 1067).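 Further: measures binding of biotinylated aFGF2 protein to printed compounds on slides; z-score merges feature fluorescence and signal-to-noise across triplicate slides.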 As to conditions: higher = more signal.
A short description of test [4]: small molecules captured by biotinylated probe aFGF10 – biochemical, small-molecule microarray, fluorescence 635/667, stem cell growth factor project, primary screen (AID 1071).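 Further: score merges 667 nm spot intensity and signal to noise from triplicate slides.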 As to conditions: higher = more signal.
Test [5] addresses Neurogenic locus notch homolog protein 2 (Homo sapiens) (UniProt Q04721). Description: small molecules binding Notch2 protein – biochemical, small-molecule microarray, 635 nm fluorescence, stem cell growth factors, primary screen (AID 1073). As to conditions: higher = more signal.
Test [6] has as its target Pro-neuregulin-1, membrane-bound isoform (Homo sapiens) (UniProt Q02297). The test can be described thus: small molecules binding neuregulin-1 protein – biochemical, small-molecule microarray, fluorescence 635/667, psychiatric disease protein project, primary screen (AID 1075).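 Further: score combines 667 nm spot fluorescence with signal to noise.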 The note with it: NRG1 binding, 635 nm fluorescence, higher = more signal.
In test [7] the test system is Neuregulin-1 EGF-like domain. Description: small molecules binding NRG1 EGF domain – biochemical, small-molecule microarray, 635 nm fluorescence, primary screen (AID 1081).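 Further: binding of the protein to compounds printed on small-molecule microarray slides.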 As to conditions: higher = more signal.
A short description of test [8]: FRG1 expression reporter modulators in myotubes – cell-based, C2C12 myotubes, firefly/Renilla luciferase, luminescence, FRG1 inhibition for FSHD, primary screen (AID 1084). As to conditions: FRG1 promoter luciferase, higher = more signal, called active from +8 up or from −8 down.
Test [9] in a line: small molecules captured by biotinylated probe aFST – biochemical, small-molecule microarray, fluorescence 635/667, stem cell growth factor project, primary screen (AID 1086).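 Further: score merges 667 nm fluorescence with signal-to-noise of each printed compound spot.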 As to conditions: higher = more signal.
Test [10] can be described thus: binders of probe aHhip on microarray, primary screen, stem cell growth factor project, biochemical, small-molecule microarray, fluorescence 635/667 (AID 1087).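 Further: score merges spot fluorescence at 667nm with spot signal to noise ratio.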 The note with it: higher = more signal.
The test system of test [11] is PRMT1 (protein arginine N-methyltransferase 1). The test can be described thus: small molecules binding arginine methyltransferase PRMT1 – biochemical, small-molecule microarray, 635 nm fluorescence, primary screen (AID 1088).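 Further: binding of Prmt1 protein to compounds spotted on small-molecule microarray slides.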 The note with it: higher = more signal.
Test [12] in a line: growth effects on S. cerevisiae YJM789 – YJM789 clinical isolate, OD600, 24 h, basal, primary screen (AID 1089).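 Further: growth of clinical yeast isolate S. cerevisiae YJM 789 seeded 1000 cells per well; test concentration not given here.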 The note with it: higher = more signal, called active from +8 up or from −8 down.
Test [13] in a line: S. pombe growth modifiers, basal conditions – strain 972, OD600, 24 h, no modulator, primary screen (AID 1090).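 Further: basal condition with compound alone and no growth modifier present; test concentration not given here.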 The note with it: S. pombe 972 growth, higher = more signal, called active from +8 up or from −8 down.
Test [14] can be described thus: budding yeast growth modifiers under rapamycin – strain BY4716, OD600, 96 h, primary screen (AID 1091). Further: test concentration not given here. The note with it: S. cerevisiae BY4716 + rapamycin, higher = more signal, called active from +8 up or from −8 down.
The target in test [15] is Torsin-1A-interacting protein 2 (Homo sapiens) (UniProt Q8NFQ8). Description: small molecules binding lysate-expressed LULL1 – cell lysate, human LULL1 lysate, 635/667 nm fluorescence, primary screen (AID 1092).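 Further: probe is lysate of COS7 cells overexpressing human LULL1; score merges per-feature 667 nm fluorescence with signal-to-noise.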 As to conditions: small-molecule microarray, hLULL1 lysate binding, 635 nm fluorescence; higher = more signal.
The nature of test [16]: optical density change of DRC41 E. coli – strain DRC41, OD650, 24 h, E. coli filamentation project, primary screen (AID 1093).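 Further: MC1000 strain lacking acrAB efflux and sulA so SOS filamentation is blocked; test concentration not given here.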 The note with it: E. coli DRC41 growth, higher = more signal, called active from +8 up or from −8 down.
Test [17] can be described thus: probe aLefty2 binding to arrayed compounds – biochemical, biotinylated probe, 635/667 nm fluorescence, primary screen (AID 1094).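 Further: score merges spot fluorescence near 667 nm with spot signal-to-noise ratio.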 The note with it: small-molecule microarray, higher = more signal.
The subject of test [18] is Noggin (protein binding on small-molecule microarray). The test can be described thus: small molecules binding Noggin protein – biochemical, 635/667 nm fluorescence, primary screen (AID 1095).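 Further: score merges 667 nm feature fluorescence with signal to noise over triplicate slides.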 The note with it: 635 nm fluorescence, higher = more signal.
Test [19] has as its target Neurogenic locus notch homolog protein 3 (Homo sapiens) (UniProt Q9UM47). Description: small molecules binding NOTCH3 protein – biochemical, 635/667 nm fluorescence, primary screen (AID 1096). The note with it: small-molecule microarray, 635 nm fluorescence, higher = more signal.
A short description of test [20]: probe aEGFR binding to arrayed compounds – biochemical, biotinylated probe, 635/667 nm fluorescence, primary screen (AID 1097).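 Further: probe is a biotinylated anti-EGFR antibody binding compounds printed on slides; score combines fluorescence near 667 nm and signal to noise of each spot.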 As to conditions: small-molecule microarray, higher = more signal.

Activity calls are given as the source filed them.

Pro-neuregulin-1, membrane-bound isoform (Homo sapiens), sequence (Q02297 whole entry, looked up, the tested form may be a part, canonical isoform): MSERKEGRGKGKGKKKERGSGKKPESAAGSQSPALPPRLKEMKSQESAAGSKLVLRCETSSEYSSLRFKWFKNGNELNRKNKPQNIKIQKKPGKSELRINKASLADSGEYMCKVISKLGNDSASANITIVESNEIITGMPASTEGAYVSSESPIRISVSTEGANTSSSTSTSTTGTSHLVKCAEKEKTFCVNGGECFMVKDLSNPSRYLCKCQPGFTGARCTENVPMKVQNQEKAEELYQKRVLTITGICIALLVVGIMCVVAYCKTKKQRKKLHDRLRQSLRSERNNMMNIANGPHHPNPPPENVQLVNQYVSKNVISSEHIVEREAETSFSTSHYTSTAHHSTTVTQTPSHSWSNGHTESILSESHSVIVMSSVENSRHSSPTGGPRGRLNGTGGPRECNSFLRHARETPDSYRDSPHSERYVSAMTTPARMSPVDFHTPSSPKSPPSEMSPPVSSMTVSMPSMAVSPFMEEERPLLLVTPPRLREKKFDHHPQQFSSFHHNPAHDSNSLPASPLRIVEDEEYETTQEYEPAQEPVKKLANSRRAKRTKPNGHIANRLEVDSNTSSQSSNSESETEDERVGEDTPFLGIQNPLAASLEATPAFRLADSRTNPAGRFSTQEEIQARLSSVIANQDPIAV
Neurogenic locus notch homolog protein 2 (Homo sapiens), sequence (Q04721 whole entry, looked up, canonical isoform): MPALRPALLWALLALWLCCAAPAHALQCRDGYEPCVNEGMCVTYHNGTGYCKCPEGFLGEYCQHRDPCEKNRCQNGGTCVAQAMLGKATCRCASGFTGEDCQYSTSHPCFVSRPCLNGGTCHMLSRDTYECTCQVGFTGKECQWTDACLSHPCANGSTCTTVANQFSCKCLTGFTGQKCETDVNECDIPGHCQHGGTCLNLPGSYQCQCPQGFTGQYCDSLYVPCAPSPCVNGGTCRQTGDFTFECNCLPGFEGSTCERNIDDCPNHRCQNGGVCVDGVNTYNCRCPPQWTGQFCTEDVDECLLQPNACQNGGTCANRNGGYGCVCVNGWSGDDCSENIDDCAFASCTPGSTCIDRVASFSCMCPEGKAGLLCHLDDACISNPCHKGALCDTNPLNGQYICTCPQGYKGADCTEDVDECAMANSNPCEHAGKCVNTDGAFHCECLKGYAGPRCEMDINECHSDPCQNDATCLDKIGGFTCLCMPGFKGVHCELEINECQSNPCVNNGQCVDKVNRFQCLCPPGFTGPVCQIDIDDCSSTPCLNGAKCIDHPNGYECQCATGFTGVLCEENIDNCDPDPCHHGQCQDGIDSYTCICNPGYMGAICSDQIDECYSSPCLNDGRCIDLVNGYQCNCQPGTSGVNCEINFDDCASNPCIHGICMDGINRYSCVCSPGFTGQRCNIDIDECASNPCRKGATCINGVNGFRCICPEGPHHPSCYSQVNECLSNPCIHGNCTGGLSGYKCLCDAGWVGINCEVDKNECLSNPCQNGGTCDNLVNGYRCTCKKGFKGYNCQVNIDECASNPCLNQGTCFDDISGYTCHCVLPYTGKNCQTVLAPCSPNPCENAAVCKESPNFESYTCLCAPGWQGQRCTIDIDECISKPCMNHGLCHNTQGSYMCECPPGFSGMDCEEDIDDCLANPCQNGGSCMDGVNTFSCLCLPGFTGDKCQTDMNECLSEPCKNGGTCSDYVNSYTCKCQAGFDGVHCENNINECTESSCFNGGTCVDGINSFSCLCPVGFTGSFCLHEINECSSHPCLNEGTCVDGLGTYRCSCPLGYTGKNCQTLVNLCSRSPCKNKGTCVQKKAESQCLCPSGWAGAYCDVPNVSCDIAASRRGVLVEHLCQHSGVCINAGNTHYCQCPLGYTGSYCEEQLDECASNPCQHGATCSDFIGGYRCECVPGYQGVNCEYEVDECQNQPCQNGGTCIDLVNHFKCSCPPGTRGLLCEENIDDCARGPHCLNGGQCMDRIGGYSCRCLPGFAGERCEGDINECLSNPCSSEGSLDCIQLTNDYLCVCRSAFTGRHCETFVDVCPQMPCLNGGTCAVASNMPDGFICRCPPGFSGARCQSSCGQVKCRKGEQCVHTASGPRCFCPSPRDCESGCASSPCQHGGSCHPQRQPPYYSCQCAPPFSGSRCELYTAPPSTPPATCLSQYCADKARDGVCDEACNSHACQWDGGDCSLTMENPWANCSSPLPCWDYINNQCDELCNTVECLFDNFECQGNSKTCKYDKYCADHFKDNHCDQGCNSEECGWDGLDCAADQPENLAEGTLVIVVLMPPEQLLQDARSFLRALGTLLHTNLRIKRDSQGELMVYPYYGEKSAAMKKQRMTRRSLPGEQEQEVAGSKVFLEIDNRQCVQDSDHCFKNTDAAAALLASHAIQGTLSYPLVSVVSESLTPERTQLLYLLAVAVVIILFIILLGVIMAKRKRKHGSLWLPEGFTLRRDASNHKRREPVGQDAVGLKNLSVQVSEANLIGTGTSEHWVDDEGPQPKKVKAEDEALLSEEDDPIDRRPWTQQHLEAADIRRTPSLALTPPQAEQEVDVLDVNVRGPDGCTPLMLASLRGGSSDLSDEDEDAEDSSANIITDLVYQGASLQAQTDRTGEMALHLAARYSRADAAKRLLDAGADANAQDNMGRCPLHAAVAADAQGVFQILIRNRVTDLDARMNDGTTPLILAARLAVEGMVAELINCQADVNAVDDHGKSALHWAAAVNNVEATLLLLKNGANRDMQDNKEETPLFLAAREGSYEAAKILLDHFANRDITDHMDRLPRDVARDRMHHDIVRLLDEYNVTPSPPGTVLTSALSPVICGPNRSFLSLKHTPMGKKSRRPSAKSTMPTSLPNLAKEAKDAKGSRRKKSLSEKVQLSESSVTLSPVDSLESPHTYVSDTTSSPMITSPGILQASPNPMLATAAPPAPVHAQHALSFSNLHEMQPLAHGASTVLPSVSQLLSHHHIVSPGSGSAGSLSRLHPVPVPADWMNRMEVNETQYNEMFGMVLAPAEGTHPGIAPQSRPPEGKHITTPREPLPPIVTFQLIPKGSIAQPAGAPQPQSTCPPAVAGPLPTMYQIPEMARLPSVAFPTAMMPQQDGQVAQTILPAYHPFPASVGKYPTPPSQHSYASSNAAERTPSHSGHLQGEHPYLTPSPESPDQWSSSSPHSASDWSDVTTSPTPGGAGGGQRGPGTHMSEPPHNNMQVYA
Torsin-1A-interacting protein 2 (Homo sapiens), sequence (Q8NFQ8 whole entry, looked up): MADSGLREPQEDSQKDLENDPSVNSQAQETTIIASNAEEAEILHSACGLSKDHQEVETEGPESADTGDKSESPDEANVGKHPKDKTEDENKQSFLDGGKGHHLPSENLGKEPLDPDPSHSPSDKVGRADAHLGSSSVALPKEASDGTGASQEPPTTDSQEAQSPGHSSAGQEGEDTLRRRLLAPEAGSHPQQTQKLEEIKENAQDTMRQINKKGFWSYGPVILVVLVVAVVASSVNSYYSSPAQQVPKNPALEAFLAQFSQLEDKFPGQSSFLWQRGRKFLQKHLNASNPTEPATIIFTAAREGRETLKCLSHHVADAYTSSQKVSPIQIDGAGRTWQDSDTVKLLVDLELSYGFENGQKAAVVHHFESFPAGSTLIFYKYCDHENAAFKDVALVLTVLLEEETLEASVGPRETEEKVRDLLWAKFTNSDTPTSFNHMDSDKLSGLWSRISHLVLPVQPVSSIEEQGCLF

As to `CCCc1cc2c(n1Cc1cc(F)cc(F)c1)C(C)C1CN(C(=O)c3ccccc3)C(C)(C(=O)OC)C21` (stereo not given), the composite z-score in [1] amounted to 1.25; in [2], 1.77; in test [3], 0.256; in test [4], 0.426; in [5], 1.71; in test [6], 1.62. For the same molecule, the composite z-score in test [7] turned out to be 1.18; in test [9] it was 1.58; in test [10], 0.441; in test [11] it was 0.497; in test [15], 3.11; in test [17] it was 1.02. Further, the values for the composite z-score in test [18], in test [19] and in [20] were -0.266, 1.03 and 0.249, respectively. Also, the z-score in [8] is 0.0046 (inactive); in test [12], 0.149 (inactive); in test [13] it was 0.744 (inactive); in test [14] it was 0.734 (inactive); in test [16], -0.738 (inactive).
`CCC[C@@H]1C[C@@]1(CCC)[C@@H](NS(=O)(=O)c1cccc2cccnc12)c1ccc(Cl)cc1`: the composite z-score in [1] was 0.561; in [2], -0.754; in [3], 0.0367; in test [4], 0.0835; in [5], 0.763; in [6], 0.858. The composite z-score in test [7] is 0.917; in test [9], 0.855; in test [10], -0.0729; in [11], 0.0685; in [15], 2.66; in test [17] it was 0.0763. The results for the composite z-score in test [18], in [19] and in test [20] were -1.22, 0.296 and -0.136, respectively. The z-score in [8] is -3.58 (inactive); in test [12] it was 0.788 (inactive); in test [13], 1.01 (inactive); in [14] it was 0.478 (inactive); in test [16], -1.01 (inactive).
Regarding `C[C@H]1NC(=O)[C@@]23C(=O)N[C@@H](Cc4ccccc4)C2[C@H](C)[C@@]2(C)O[C@H]2C3/C=C/C/C=C\CNC(=O)[C@@H]2CCCN2C1=O` (stereo not given in full), the composite z-score in [1] is -0.468; in test [2], -0.454; in [3], 0.0653; in [4] it was 0.479; in test [5], 0.521; in [6], 0.425. For the same molecule, the composite z-score is 0.909 in [7]; 0.145 in test [9]; -0.132 in [10]; -0.0905 in [11]; 0.697 in test [15]; -0.166 in [17]. Besides, the composite z-score in [18] is 1.15; in [19], 1.01; in test [20] it was -0.139. The z-score is 0.182 (inactive) in test [8]; -0.185 (inactive) in [12]; -0.769 (inactive) in test [13]; -1.52 (inactive) in [14]; 0.1 (inactive) in [16].
With `COc1ccc(/C=C/C=O)cc1`, the composite z-score in [1] is -0.0583; in [2], 0.144; in test [3], -0.0982; in [4] it was 0.19; in test [5] it was 0.173; in test [6] it was -0.802. The composite z-score was -0.562 in [7]; 0.0803 in test [9]; 0.0975 in [10]; 0.722 in [11]; -0.714 in test [15]; -0.15 in test [17]. In addition, the composite z-score was 0.775 in [18], 0.271 in test [19] and -0.045 in test [20]. The z-score is 0.599 (inactive) in [8]; 1.17 (inactive) in test [12]; -7.83 (inactive) in [13]; 1.01 (inactive) in test [14]; 0.0062 (inactive) in [16].
Consider `C=C(CCCC)/C(=C/C[C@H](OC(=O)c1ccncc1)c1ccccc1OCCO)c1cnc2ccccc2c1`, for which the composite z-score in [1] is -0.345; in [2] it was 1.04; in [3], -0.0544; in test [4] it was 0.706; in test [5], 0.965; in test [6] it was 0.424. The composite z-score in test [7] is 1.05; in test [9], 0.228; in test [10] it was 0.126; in [11], 1.55; in test [15], 1.34; in [17], -0.217. The composite z-score was 1.27 in test [18], 1.13 in test [19] and -0.111 in [20]. The z-score in [8] was -0.756 (inactive); in test [12], -1.73 (inactive); in test [13] it was -1.14 (inactive); in test [14] it was 3.47 (inactive); in [16] it was -0.0552 (inactive).

(Values after PubChem BioAssay.)
